Bioassay records from PubChem.
A-T KAP1 phos: candidate therapy for ataxia-telangiectasia; F2112 A-T fibroblasts, KAP-1 phosphorylation AlphaLISA; neocarzinostatin DNA damage 30 min before lysis; Potency, µM (series often up to 57.5 µM), without a hit: top-dose activation, hits mostly activators; actives 0.19% (n = 320,000); AID 485349; further: potency means the concentration at half of the fitted maximal effect; % of control where 0% means no effect; nearly all actives have a fitted effect of over 45% in size
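ATM-like activity read as KAP-1 phosphorylation via AlphaLISA donor/acceptor antibody pairs after lysis and 6 hr at 25C. Cells were ATM-null patient fibroblasts (F2112, hTERT), dosed 60 min, then exposed to the DSB inducer NCS for 30 min.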
MmCpn inh: M. maripaludis TRiC chaperonin inhibition; purified Mm-Cpn ATPase, ADP Transcreener TR-FRET; actives 0.031% (n = 330,000); Potency, µM (top dose mostly 76.9 µM), without a hit: top-dose activity, negative = inhibition, hits mostly inhibitors; further: potency means the concentration at half of the fitted maximal effect; on the % scale 0 is the no-effect control and ±100 the full control effect; nearly all actives have a fitted effect of over 80% in size
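25 nM Mm-CPN + cpd, 10 min 37°C; + 10 uM ATP, 30 min 37°C; buffer 30 mM Tris pH 7.4, 100 mM KCl, 5 mM MgCl2, 1 mM DTT; Transcreener ADP HTRF detection 30 min RT.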
Anesthetic bind: candidate novel general anesthetic via apoferritin binding; Potency, µM (series often up to 77.5 µM), for the others: at the top dose activity change, negative = displacement, most hits filed as inhibitors; P02791; AID 485281; apoferritin/1-aminoanthracene competitive binding, fluorescence; actives 0.074% (n = 350,000); further: potency means the concentration at half of the fitted maximal effect; on the % scale 0 is the no-effect control and ±100 the full control effect; nearly all actives have a fitted effect of over 20% in size
Target sequence (P02791 2-175 limits assumed): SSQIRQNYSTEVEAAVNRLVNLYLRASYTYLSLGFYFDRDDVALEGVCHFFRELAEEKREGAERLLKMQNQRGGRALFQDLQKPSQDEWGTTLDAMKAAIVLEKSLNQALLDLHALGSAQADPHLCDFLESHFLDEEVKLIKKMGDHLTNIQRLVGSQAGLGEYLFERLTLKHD
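Concentration-response curves derived by four-parameter Hill fitting of normalized fluorescence, where compounds displaced 1-AMA from 10 uM horse apoferritin following a brief 10 min room-temperature incubation; propofol titration acted as positive control.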
CCT chaperon mod: changes cytosolic chaperonin activity | purified chaperonin ATPase assay, HTRF ADP detection, 30 min | activity change, % (concentration not given with the values), hits read low | actives 0.3% (n = 360,000) | AID 651819; in the data active means activity change below about -30%; further: on the % scale 0 is the no-effect control and ±100 the full control effect
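We incubate TRiC, 40 or 20 nM final, with library compounds at 76 uM and 10 uM ATP for 30 min at 37 °C. ADP formed is detected with Transcreener HTRF reagents after 30 min at room temperature.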
The depositor's hits bear a star; ? = inconclusive; / = not tested or not shown; [ ] = remark or other dose. Most compounds without a hit are left out; they make up all but 0.47% or so of the library. Unless noted, the call rests on the fitted dose curve; in most records, active means well fitted curve in the direction sought with a large enough effect; inconclusive means small, poorly fitted or top-dose-only effect, or another doubt; inactive means no such curve, though single readings can be large; an effect the other way counts as inactive or inconclusive.

SMILES	A-T KAP1 phos	MmCpn inh	Anesthetic bind	CCT chaperon mod
Cc1ccc(OCCCn2ccnc2)cc1C	2%	-4%	18µM*	0
Cc1ccc(N(C)C(=O)N2CCN(S(=O)(=O)c3ccc(C)c(C)c3)CC2)cc1	2%	0%	-23%	-1
COc1ccc(-c2nnc(NC(=O)C(C)C)o2)cc1	6%	0%	-2%	-39*
Cc1cc2nc3ccc(=[N+](C)C)cc-3sc2cc1N	16µM*	32µM*	-13%	3
CN(CC(=O)Nc1ccc(Cl)c(C(F)(F)F)c1)C(=O)C1CC(=O)N(c2ccc3c(c2)OCCO3)C1 (stereo unspecified)	/	/	/	0
CCOC(=O)C1=C(C)NC(C)=C(C(=O)OC)[C@@H]1c1cccc(Cl)c1Cl	/	/	-4%[29.3 µM]	/
C[C@@H]1CCCCO[C@@H](CN(C)Cc2ccncc2)[C@@H](C)CN([C@H](C)CO)C(=O)c2cc(NC(=O)c3ccccc3)ccc2O1	/	/	/	-34*
Cc1ccc(CN2CCC(CNc3ncnc4onc(-c5ccc(F)cc5)c34)CC2)cc1	/	/	-21%	/
CC(C)(C)c1ccc(C(=O)COC(=O)CN2C(=O)NC3(CCCC3)C2=O)cc1	2%	-3%	25µM*	-2
O=C(NC1CCCCC1)c1cccs1	-6%	1%	13µM*	-2
COc1ccc(OC)c(CNC(=O)c2cnc3c(C)cccn3c2=O)c1	/	/	-6%	/
COc1ccc(-c2cc(C3C4C=CCC(C)C4C(=O)N3Cc3ccccc3)ccc2F)cc1 (stereo unspecified)	/	/	118%	/
COc1cccc(NC(=O)CN(C)C(=O)c2cc(C)oc2C)c1	-7%	0%	/	-31*
COc1cc(NC(=O)COc2cc3oc(=O)cc(C)c3cc2Cl)cc(OC)c1OC	-1%	1%	-6%	-59*
c1ccc(-n2c3ccccc3c3ccccc32)cc1	25µM*	-2%	8%	2
O=C(CN1C(=O)c2cccc([N+](=O)[O-])c2C1=O)NCc1ccccc1	3.2µM*	-1%	-3%	-2
Fc1ccc(NC(=S)N/N=C/c2ccc(F)c(F)c2)cc1	1%	0%	-10%	0
Cc1ccc(OCc2nnc(SCC(=O)c3ccccc3)n2-c2ccccc2)cc1	2%	-1%	-16%	-56*
Cn1c(=O)oc2cc(S(=O)(=O)CCC(=O)NCCc3ccccc3)ccc21	-5%	-4%	-11%	-65*
Cc1ccc2ncc(C(=O)Nc3cccc(C(F)(F)F)c3)c(=O)n2c1	/	/	1%	/
COc1ccc2sc(-c3ccc(S(C)(=O)=O)cc3)c(C(=O)NCCc3c[nH]c4ccccc34)c2c1	4%	28µM*	/	2
COc1ccccc1NC(=S)N1CC(C)(C)C1=O	5.6µM*	0%	0%	-1
CC(=O)c1sc(-c2ccc(Cl)cc2)cc1N	11%	-24%	-9%	1
CCCCCCCCOC(=O)c1nc(Cl)c(Cl)c(N)c1Cl	32µM*	0%	-22%	2
COC(=O)c1ccccc1NC(=O)CSc1c2c(nc3ccc(Cl)cc13)CCCC2	/	/	-11%	/
SMILES	A-T KAP1 phos	MmCpn inh	Anesthetic bind	CCT chaperon mod
Cc1ccc(C)c(S(=O)(=O)c2nnn3c2nc(Nc2ccc(F)c(Cl)c2)c2sccc23)c1	/	/	-3%	/
O=C(Cn1c(=O)c2cccn2c2ccc(F)cc21)NCc1cccc(Cl)c1	/	/	-18%	/
Nc1c(Cl)cc2c(c1Br)Cc1ccccc1-2	/	/	/	-3
CCOc1ccc(CNC(=O)C2CCN(C(=O)c3sccc3-n3cccc3)CC2)cc1	/	/	-8%	/
Cc1cc(SCC(=O)N/N=C/c2ccc(O)c(O)c2)c(C)cc1Br	-5%	-1%	22µM*	-1
Cc1cccc(-c2noc(-c3cc(C(C)C)[nH]n3)n2)c1	/	/	16µM*	/
COC(=O)c1nc(Cl)c(Cl)c(N)c1Cl	1%	0%	-7%	-3
Cc1cc(C)c(C#N)c(Nc2cccc(C)c2C)n1	0%	-3%	0%	-44*
COc1ccc(NC(=O)/C(N=Nc2cc(S(=O)(=O)Nc3ccc(OC)cc3)ccc2OC)=C(\C)O)cc1	4%	-1%	-16%	0
CCn1c(SCC(=O)Nc2sc3c(c2C#N)CCC(C(C)(C)C)C3)nnc1-c1ccco1 (stereo unspecified)	1%	0%	28µM*	-2
CN1CCN(CC#CCC(O)(c2ccccc2)c2ccccc2)CC1	40µM*	1%	15%	-4
Cc1ccc(S(=O)(=O)c2c(N)n(-c3ccccc3)c3nc4ccccc4nc23)cc1	18%	-3%	-10%	-35*
Fc1ccc(C(c2ccc(F)cc2)N2CCN(C/C=C/c3ccccc3)CC2)cc1	40µM*	0%[15.4 µM]	0%	0
N#Cc1c2n(c3c(=O)n(Cc4ccccc4Cl)cnc13)CCCCC2	-1%	-3%	-11%	-32*
COc1cc(/C=C\C(=O)OCn2nnc3ccccc3c2=O)cc(OC)c1OC	5%	-1%	?	-36*
NC(=O)CSc1nnc(Cc2csc(Nc3ccccc3)n2)n1Cc1ccccc1	4%	2%	-15%	-69*
CC(=O)c1ccc(NC(=O)Cn2cc(S(=O)(=O)Cc3ccccc3Cl)c3ccccc32)cc1	/	/	-5%	/
CC(C)(C)c1ccc(COC(=O)CN2C(=O)NC3(CCCC3)C2=O)cc1	21%	-2%	/	-1
CCC(=O)Nc1c(C(=O)N2CCN(c3ccccn3)CC2)cnn1-c1ccc(Cl)cc1	-4%	1%	1%	-57*
CCN(C(=O)c1cc2c(=O)n3cccc(C)c3nc2n1CCCOC)C1CCCCC1	35µM*	-2%	94%	0
Cc1ccn2c(Nc3ccccc3)c(-c3ccccn3)nc2c1	-1%	1%	-3%	-37*
Cc1nnc(SCC(=O)Nc2ccc(N(C)C)cc2)[nH]c1=O	/	/	-16%	/
Clc1ccccc1-c1nc(-c2cccnc2)no1	/	/	?	0
CC[C@H](C)[C@H](NC(=O)[C@H](Cc1cnc[nH]1)NC(=O)[C@@H](NC(=O)[C@H](CCCNC(=N)N)NC(=O)[C@H](CCCCN)NC(=O)[C@H](CCCNC(=N)N)NC(=O)[C@H](CCCCN)NC(=O)[C@@H](N)CC(N)=O)[C@@H](C)CC)C(=O)NCC(=O)N1CCC[C@H]1C(=O)NCC(=O)N[C@@H](CCCNC(=N)N)C(=O)N[C@@H](C)C(=O)N[C@@H](Cc1ccccc1)C(=O)N[C@@H](Cc1ccc(O)cc1)C(=O)N[C@H](C(=O)N[C@H](C(=O)N[C@@H](CCCCN)C(=O)N[C@@H](CC(N)=O)C(=O)N[C@H](C(=O)N[C@H](C(=O)NCC(=O)N[C@H](C(=O)N[C@H](C(=O)N[C@@H](CS)C(=O)O)[C@@H](C)CC)[C@@H](C)O)[C@@H](C)CC)[C@@H](C)CC)[C@@H](C)O)[C@@H](C)O	/	/	3%	/
CC(Oc1ccccc1)C(=O)N1CCN(Cc2cc(=O)n3nc(-c4ccccc4Cl)sc3n2)CC1 (stereo unspecified)	/	/	-5%	/
SMILES	A-T KAP1 phos	MmCpn inh	Anesthetic bind	CCT chaperon mod
CCn1cc(/C=C(\NC(=O)c2ccc(C)cc2)C(=O)NCCCN2CCOCC2)c2ccccc21	-12%	-1%	-17%	0
COc1ccc(/C=C(\C)C(=O)c2c(C)cc(C)[nH]c2=O)cc1	/	/	/	2
COc1cc(CCC(=O)NCc2ccc(S(N)(=O)=O)cc2)cc(OC)c1OC	49%	-1%	18%	-94*
COc1ccc2[nH]c3c(c2c1)CNCC3	/	/	/	1
C[C@@H](O)CNC(C)(C)CC(=O)N[C@@H]1CCc2ccccc2N(Cc2ccc(-c3ccccc3-c3nn[nH]n3)cc2)C1=O	/	/	-4%	/
Cn1c(=N)n(CC(=O)c2ccc(Cl)c(Cl)c2)c2ccccc21	28µM*	-23%	1%	-3
COc1cccc(NC(=O)CN(C)C(=O)c2c(C)noc2C)c1	-1%	-11%	/	-2
CCOC(=O)c1cc2c(=Cc3ccc(N(C)C)cc3)c3ccccc3n2[n+]1C	/	/	/	-2
COCCCn1c(C(=O)NC2CCCCC2C)cc2c(=O)n3cccc(C)c3nc21 (stereo unspecified)	13%	0%	4%	1
